The conditions of test [1]: Ebola virus entry assay, green fluorescence channel.
The conditions of test [2]: Ebola virus entry assay, blue channel fluorescence.
The conditions of test [3]: Ebola virus entry assay, green fluorescence channel. This is another data set of the same source.
The conditions of test [4]: Ebola virus entry assay, ratio channel readout.
The conditions of test [5]: Ebola virus entry assay, blue channel fluorescence. The source holds these as a separate data set.
For test [6] the following is noted: Ebola virus entry assay, green channel fluorescence.
For test [7] the following is noted: Ebola virus entry assay, blue channel fluorescence. This is another data set of the same source.
For test [8] the following is noted: Ebola virus entry assay, reporter ratio channel; AC50: Channel type: primary unless noted; outcome: Channel type: primary unless noted.
For test [9] the following is noted: Ebola virus entry assay, blue channel (ratio component).
The conditions of test [10]: Ebola virus entry cell assay, ratio channel.
The conditions of test [11]: Ebola virus entry assay, ratio channel.
The nature of test [12]: Immunotoxin (HA22) sensitization/mitigation study. Vehicle arm (PBS) (AID 1159510). Further: potency means the concentration at half of the fitted maximal effect. The conditions noted are these: cancer cells viability with PBS vehicle (HA22 study); series mostly up to 46.1 µM.
For test [13] the following is noted: Ebola virus entry reporter assay, green channel fluorescence.
A short description of test [14]: qHTS profiling of the MIPE4 collection as inhibitors of Plasmodium falciparum (3D7) proliferation (AID 743344).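 Further: scaled between DMSO vehicle wells and 0.29 µM artemisinin as full inhibition.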 Conditions: P. falciparum 3D7 in erythrocytes, SYBR Green DNA fluorescence, 72 h; at 28.5 µM (top of the series) unless noted. Put shortly: (§1)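 Erythrocytes infected with P. falciparum (0.3% parasitemia, 2.5% hematocrit) incubated with compounds 72 h at 37 C, 5% CO2. Lysis with saponin/Triton buffer containing SYBR Green I, overnight at room temperature in the dark; DNA fluorescence (485/535 nm) normalised to 0.29 uM artemisinin and DMSO.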
(qHTS replaces the single test concentration by a dilution series.)

Test [15] is described as follows: qHTS profiling of the MIPE4 collection as inhibitors of Plasmodium falciparum (DD2) proliferation (AID 743345). The conditions noted are these: P. falciparum Dd2 in erythrocytes, SYBR Green DNA, 72 h; at 28.5 µM (top of the series) unless noted. Put shortly: as §1
The nature of test [16]: qHTS profiling of the MIPE4 collection as inhibitors of Plasmodium falciparum (DD2) proliferation (Rep 2) (AID 743346). Conditions: P. falciparum Dd2 in erythrocytes, SYBR Green DNA, 72 h; at 28.5 µM (top of the series) unless noted. An outline of the steps: as §1

For part of these data: Measured potencies and affinities stand elsewhere. The source made the active and inactive calls.

This is an account of results in PubChem BioAssay (NCATS).
Wherever efficacy is given: 0% is about no effect.

On to `C[N+]1(C)CCC(OC(=O)C(O)(c2ccccc2)C2CCCC2)C1` (centres undefined), for which the efficacy in [1] was 28.8% (inactive). Also, the outcome in [2], in test [3], in test [4], in test [5], in test [6] and in [7] was inactive. For the same compound, the outcome in test [8], in test [9] and in [10] was inactive.
Take `O=C(NCCN1CCOCC1)c1ccc(Cl)cc1`: the efficacy in test [1] was -15.2% (inactive). Also, the compound was classed as inactive in [2], in test [3], in [4], in [5], in test [6] and in [7]. Besides, the result in [8], in test [9] and in [10] was inactive.
As to `NNCCc1ccccc1`, in [1], the efficacy is -18.8% (inactive). Also, the call in test [2], in [3], in [4], in test [5], in test [6] and in test [7] was inactive. The outcome in [8], in test [9] and in test [10] was inactive.
For `Nc1nc2c(ncn2COC(CO)CO)c(=O)[nH]1`, the efficacy in test [1] is -13.6% (inactive). The call in [2], in test [3], in [4], in [5], in [6] and in test [7] was inactive. In addition, the outcome in test [8], in test [9] and in [10] was inactive.
As a reminder, the AC50 is the concentration at which the activity in the assay is half-maximal. As to `CS(=O)(=O)CCNCc1ccc(-c2ccc3ncnc(Nc4ccc(OCc5cccc(F)c5)c(Cl)c4)c3c2)o1`, the efficacy in [1] was 108% (inactive). Further, the outcome in test [2], in [3], in test [4] and in test [10] was inactive. Also, the concentration at half-maximal activity (AC50) in [5] is 3.55 µM (active); in [11] it was 3.98 µM (active); in [8], 3.98 µM (active). The Potency in test [12] is 20.9 µM (active).
On to `Cc1nc2n(c(=O)c1CCN1CCC(c3noc4cc(F)ccc34)CC1)CCC[C@H]2O`, for which the efficacy in test [1] is 18.4% (inactive). The compound was called inactive in [2], in test [3], in test [4], in [5], in test [6] and in [7]. Besides, the outcome in [8], in test [9] and in test [10] was inactive.
In the case of `CC(C)[N+](C)(CCOC(=O)C1c2ccccc2Oc2ccccc21)C(C)C`, the efficacy in [1] is -23.3% (inactive). The call in test [2], in [3], in test [4], in test [5], in test [6] and in test [7] was inactive. The outcome in [8], in test [9], in [13] and in test [10] was inactive.
Regarding `C[C@@H](c1ncncc1F)C(O)(Cn1cncn1)c1ccc(F)cc1F` (some centres undefined), the efficacy in [1] is -14.3% (inactive). Further, the outcome in test [2], in test [3], in test [4], in test [5], in test [6] and in test [7] was inactive. Further, the outcome in test [8], in test [9] and in [10] was inactive.
As to `OCCN1C[C@H](O)[C@@H](O)[C@H](O)[C@H]1CO`, in test [1], the efficacy was -21.2% (inactive). The call in [2], in [3], in test [4], in test [5], in test [6] and in [7] was inactive. Moreover, the outcome in [8], in [9], in test [13] and in [10] was inactive.
As to `O=C(C1CCCCC1)N1CC(=O)N2CCc3ccccc3C2C1` (centres undefined), in test [1], the efficacy is 43.7% (inactive). Also, the compound was classed as inactive in test [2], in [3], in [4], in test [5], in [6] and in [7]. Further, the outcome in test [8], in test [9], in test [13] and in test [10] was inactive.
In the case of `CC1OC(C)OC(C)O1` (centres undefined), the efficacy in [1] is 12.6% (inactive). Also, the call in test [2], in [3], in test [4], in test [5], in [6] and in test [7] was inactive. For the same compound, the result in test [8], in test [9], in [13] and in [10] was inactive.
With `N[C@@H](Cc1ccc(N(CCCl)CCCl)cc1)C(=O)O`, the parasite growth, % of DMSO control in test [14] was 47.5%. Besides, the parasite growth remaining, % of DMSO control (lower = more inhibition) in test [15] stood at 21.4%. In test [16], this compound had a parasite growth, % of control (lower = inhibition) of 31.9%. Also, the efficacy in test [1] is 12.7% (inactive). Further, the compound was classed as inactive in test [2], in [3], in [4], in test [5], in test [6] and in [7]. Besides, the outcome in test [8], in test [9], in test [13] and in [10] was inactive.
For `Cc1cnc(C(=O)NCCc2ccc(S(=O)(=O)NC(=O)NC3CCCCC3)cc2)cn1`, the efficacy in test [1] was -14.5% (inactive). Also, the call in test [2], in test [3], in test [4], in [5], in [6] and in test [7] was inactive. The result in [8], in test [9] and in test [10] was inactive.
For `COc1ccc(Cl)cc1C(=O)NCCc1ccc(S(=O)(=O)NC(=O)NC2CCCCC2)cc1`, the efficacy in test [1] is 15.6% (inactive). Moreover, the outcome in test [2], in test [3], in [4], in [5], in test [6] and in test [7] was inactive. For the same compound, the outcome in test [8], in [9] and in test [10] was inactive.
Turning to `CCCCC1=NC2(CCCC2)C(=O)N1Cc1ccc(-c2ccccc2-c2nn[nH]n2)cc1`, the efficacy in test [1] is 32.1% (inactive). In addition, the outcome in test [2], in test [3], in test [4], in test [5], in test [6] and in [7] was inactive. The outcome in test [8], in test [9], in test [13] and in [10] was inactive.
Turning to `COc1ccccc1Oc1c(NS(=O)(=O)c2ccc(C(C)(C)C)cc2)nc(-c2ncccn2)nc1OCCO`, the efficacy in [1] was -15.4% (inactive). Besides, the result in test [2], in [3], in test [4], in test [5], in test [6] and in [7] was inactive. For the same compound, the outcome in [8], in test [9] and in [10] was inactive.
Regarding `CC[C@@]1(c2ccccc2)NC(=O)N(C)C1=O`, in [1], the efficacy was -26.5% (inactive). Moreover, the call in [2], in [3], in test [4], in [5], in test [6] and in test [7] was inactive. The result in [8], in test [9] and in test [10] was inactive.
`CC1=C(C(=O)O)N2C(=O)[C@@H](NC(=O)[C@H](N)c3ccccc3)[C@H]2SC1`: the efficacy in test [1] is 11.4% (inactive). Besides, the outcome in [2], in test [3], in [4], in [5], in test [6] and in [7] was inactive. In addition, the result in test [8], in test [9], in [13] and in test [10] was inactive.
